GPR151 activ = human GPR151 activation | Q8TDV0 | actives 1% (n = 650,000) | activation, % at 11.2 µM | PathHunter beta-arrestin GPR151 cells, luminescence | AID 1508602; in the data active = activation above about 4.9%
MITF primary = blocks human microphthalmia-associated transcription factor; O75030; AlphaScreen MITF homodimerization, bead proximity signal; inhibition, % at 2.6 µM; actives 0.91% (n = 650,000); AID 1259374; in the data active = inhibition above about 50%
Target sequence (O75030 whole entry, looked up): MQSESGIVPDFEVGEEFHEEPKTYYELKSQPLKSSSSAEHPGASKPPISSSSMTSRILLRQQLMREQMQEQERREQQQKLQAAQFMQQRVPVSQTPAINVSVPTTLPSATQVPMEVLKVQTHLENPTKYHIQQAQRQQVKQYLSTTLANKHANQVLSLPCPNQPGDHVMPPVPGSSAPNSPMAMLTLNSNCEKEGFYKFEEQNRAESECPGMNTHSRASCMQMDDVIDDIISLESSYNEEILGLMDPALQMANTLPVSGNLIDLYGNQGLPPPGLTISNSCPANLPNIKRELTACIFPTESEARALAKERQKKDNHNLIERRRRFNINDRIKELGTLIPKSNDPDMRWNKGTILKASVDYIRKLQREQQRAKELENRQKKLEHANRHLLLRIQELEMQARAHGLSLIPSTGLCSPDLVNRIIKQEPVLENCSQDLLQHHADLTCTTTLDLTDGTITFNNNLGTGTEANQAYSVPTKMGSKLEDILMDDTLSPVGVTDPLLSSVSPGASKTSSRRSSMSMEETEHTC
FBW7 activator = human FBW7 E3 ligase activation, primary screen; Q969H0; AlphaScreen FBW7–phospho-cyclin E peptide binding, activator screen; normalized activity (activation), % at 26.1 µM; actives 0.13% (n = 650,000); AID 1259310; in the data active = normalized activity above about 1.9%;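 note: purified mutant Fbw7 with reduced substrate affinity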
TEAD-YAP inh = TEAD-YAP interaction inhibition | actives 1.4% (n = 640,000) | inhibition, % at 9.12 µM | AID 1259422 | HEK-TIYL cells, TEAD-Gal4/YAP UAS-luciferase luminescence; in the data active = inhibition above about 32%
MITF confirm = confirmation of human MITF inhibitors; actives 16% (n = 4,700); AlphaScreen MITF homodimerization, biotin/His-MITF beads; inhibition, % at 2.6 µM; AID 1259372; shares compounds with MITF primary;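 active = inhibition above a cutoff derived from the DMSO control wells, cut at about 28% in these data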;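 note: inhibitors lower the bead chemiluminescence by keeping MITF from dimerizing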
AS interf DR = counter-screen: compounds optically interfering with AlphaScreen | IC50, µM | shares compounds with MITF primary | actives 6% (n = 480) | AlphaScreen optical interference counterscreen, cell-free; call rule not given here
AlphaScreen intf2 = AlphaScreen optical interference, counter-screen; shares compounds with MITF primary; LysRS AlphaScreen counterscreen, signal interference, triplicate; inhibition, % at 2.6 µM; actives 7.6% (n = 4,700);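 active = inhibition above a cutoff derived from the DMSO control wells, cut at about 30% in these data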
A number is an active result; i = inactive; nt = not tested or not shown. A selection: hits, their analogues and other compounds. The true share with any hit is near 3.5%.

SMILES	GPR151 activ	MITF primary	FBW7 activator	TEAD-YAP inh	MITF confirm	AlphaScreen intf2	others
O=C1N[C@H](Cc2ccccc2)C(=O)N2C[C@@H](NCc3ccc(Cl)cc3)C[C@@H]12	i	i	i	i	nt	nt
Cc1ccc(C)n1C(Cc1c[nH]c2ccccc12)C(=O)O (centres undefined)	i	87	i	i	73	i	AS interf DR=i
COc1cccc(CN2CCN(C3CC4CCC3C4)CC2)c1OC (centres undefined)	i	71	i	i	i	i
COCCn1c(SCC(=O)NC2CCCC2)nnc1-c1ccncc1	i	i	i	i	nt	nt
O=C(c1cccs1)N1CCC(N2CCCCCC2)CC1	i	55	i	i	i	i
Cc1c(Cl)cccc1S(=O)(=O)N1CCC(n2nnc3ccccc32)CC1	i	i	i	i	nt	nt
COc1cccc(N2CCN(CC(O)COCC3=CCC4CC3C4(C)C)CC2)c1 (centres undefined)	i	73	i	i	i	i
CN1CCC(N(C)Cc2cccc(Br)c2)CC1	i	i	i	i	nt	nt
CCc1nc(NCC(C)C)c2nnn(Cc3ccccc3)c2n1	i	61	i	i	i	i
COc1ccc(NC(=O)C2CC(=O)NC(=Nc3ccc(C)c(C)c3)S2)cc1 (centres undefined)	i	i	i	i	nt	nt
O=C(NCC1CCC2(CCN(Cc3ccccn3)CC2)O1)c1ccc(F)cc1Cl (centres undefined)	i	i	i	i	nt	nt
Cc1ccc(-c2cc(C(=O)Nc3ccccc3Br)c3ccccc3n2)cc1	i	56	i	i	i	i
COCCn1nnnc1C(c1ccc(Cl)cc1)N1CCSCC1 (centres undefined)	i	66.3	i	i	i	i
COC(=O)c1ccc(NS(=O)(=O)c2ccc(OC)cc2)cc1	i	i	i	i	nt	nt
O=C(CNCCN1CCOCC1)N1CCc2ccccc2C1	i	71	i	i	i	i
CCOC(=O)c1c(NC(=O)CN(C)C)sc2c1CC(C)(C)NC2(C)C	i	i	i	i	nt	nt
CCC(C)c1ccccc1OCCNC(C)C (centres undefined)	i	85	i	i	i	i
Cc1cccc(CC(=O)Nc2c3c(nn2-c2ccc(F)cc2)CS(=O)C3)c1 (centres undefined)	i	88.2	i	i	i	i
O=C1NC(c2ccccc2)=N/C1=C/c1ccccc1	i	i	i	i	nt	nt
CSc1ccccc1NC(=O)CC1SC(N)=NC1=O (centres undefined)	i	i	i	i	nt	nt
COc1ccccc1CN1CCN(Cc2ccc3ccccc3c2)CC1	i	78	i	i	i	i
CCCCNC(=O)c1sc2ncn(CC(=O)NCCC)c(=O)c2c1C	i	i	i	i	nt	nt
CCCCCC(O)(CCCCC)C(=O)NN1CCCCC1	i	72.5	i	i	i	i
Cc1cc(C(=O)NC2CC2)c2ccccc2n1	i	i	i	i	nt	nt
CCCCNCCOCCOc1cc(C)ccc1Cl	i	54	i	i	i	i
SMILES	GPR151 activ	MITF primary	FBW7 activator	TEAD-YAP inh	MITF confirm	AlphaScreen intf2	others
CCN1CCN(CC(=O)NCc2ccco2)CC1	i	80.0	i	i	i	i
Clc1ccc(-c2nnc3ccc(SCc4cccnc4)nn23)cc1	i	i	i	i	nt	nt
COC(=O)c1c(NC(=O)CSc2nnc3cc(C)c4ccccc4n23)sc2c1CCC(C)C2 (centres undefined)	i	i	i	i	nt	nt
CCOC(=O)C1CCN(C(=O)CC(NS(=O)(=O)c2ccc(OC)cc2)c2ccc(OC)cc2)CC1 (centres undefined)	i	i	i	i	nt	nt
COc1ccc(C(=O)OCCCC(=O)c2ccc(F)cc2)c(OC)c1	i	i	i	i	nt	nt
COc1ccc(C(C)C)cc1-c1cnc2ccc(NCc3ccncc3)nn12	i	i	i	i	nt	nt
CC(C)c1ccc(C(C)C)c(SCCc2ccccn2)c1	i	53.2	i	i	i	i
O=C1NC(c2ccc(F)cc2)C(C(=O)c2ccccc2)C(O)(C(F)(F)F)N1 (centres undefined)	i	i	i	i	nt	nt
Cc1c(O)ccc2c(=O)c(Oc3ccccc3)c(C(F)(F)F)oc12	i	i	i	i	nt	nt
COc1ccc(CN(C)C2CCN(C)CC2)c(C)c1C	i	59.1	i	i	i	i
CCN1CCN(CCCCOc2cccc(C(F)(F)F)c2)CC1	i	64.5	i	i	i	i
O=C(N/N=C/c1cccc2cccnc12)c1ccncc1	i	95.8	i	i	112.0	100.3
